These entries were drawn from the full list.
Vaccinia_stage: Vaccinia orthopox stage-specific inhibition | Vaccinia-infected cells, mCherry/Venus stage reporter fluorescence; hits give low values | activity change (mCherry), % (no concentration beside the values) | 0.01% of 89,000 active; in the data active = activity change below about -37%, passing the limit was not always enough; tested in A549 cells
Calls only; 0 = inactive.

SMILES Vaccinia_stage
COc1ccccc1-c1cccc(-c2nc(C(=O)N3CCN(C)CC3)cc3c2[C@@H](CCO)N([S@](=O)C(C)(C)C)C3)c1 0
CN1CCN(C(=O)C[C@H]2CC[C@@H]3[C@H](COC[C@@H](O)CN3C(=O)C3CC3)O2)CC1 0
CO[C@@H]1CN(C)C(=O)c2cc(NC(=O)C3CC3)ccc2OC[C@H](C)N(C(C)=O)C[C@@H]1C 0
C[C@H]1CN([C@@H](C)CO)C(=O)c2cc(/C=C/c3ccccc3)cnc2O[C@H]1CN(C)C(=O)c1ccc(F)cc1 0
O=C(N[C@H]1CC[C@H](CCn2cc(C3CCCC3)nn2)O[C@@H]1CO)c1cccnc1 0
C[C@H]1CN([C@@H](C)CO)C(=O)Cc2cc(NC(=O)C3CC3)ccc2O[C@H]1CN(C)C 0
C[C@@H]1CN([C@H](C)CO)C(=O)c2cc(NC(=O)CCCCCC(=O)Nc3ccccc3N)ccc2O[C@H]1CN(C)C(=O)Nc1ccc2c(c1)OCO2 0
C[C@H](CO)N1C[C@H](C)[C@H](CN(C)S(=O)(=O)c2ccc(F)cc2)Oc2cc(C#Cc3ccncc3)ccc2S1(=O)=O 0
CN(C)C(=O)C[C@H]1CC[C@H]2[C@@H](COC[C@@H](O)CN2CC2CC2)O1 0
CO[C@H]1CN(C)C(=O)c2ccc(NC(=O)C3CCCC3)cc2OC[C@H](C)N(C)C[C@H]1C 0
CC(C)CC#Cc1cnc2c(c1)C(=O)N([C@@H](C)CO)C[C@@H](C)[C@H](CN(C)C(=O)Cc1cccnc1)O2 0
C/C=C/c1ccc2c(c1)O[C@H](CN(C)C(=O)COC)[C@@H](C)CN([C@@H](C)CO)S2(=O)=O 0
COCC(=O)Nc1ccc2c(c1)C(=O)N(C)[C@H]1CC[C@H](CC(=O)NCc3ccccc3F)O[C@H]1CO2 0
C[C@H](CO)N1C[C@H](C)[C@H](CN(C)C(=O)CCCN(C)C)OCCCC[C@H](C)Oc2ccc(NS(=O)(=O)c3ccc(F)cc3)cc2C1=O 0
C[C@@H]1CN([C@H](C)CO)C(=O)c2cc(NS(=O)(=O)c3ccccc3)ccc2O[C@H]1CN(C)C(=O)Nc1cccc2ccccc12 0
O=C(C[C@@H]1C=C[C@@H](NC(=O)Nc2ccc3c(c2)OCO3)[C@@H](CO)O1)NCc1ccc(F)cc1 0
C[C@@H]1CN([C@@H](C)CO)C(=O)c2cc(NS(=O)(=O)c3cn(C)cn3)ccc2O[C@@H]1CN(C)C(=O)Nc1ccc2c(c1)OCO2 0
CC(C)NC(=O)N(C)C[C@@H]1Oc2ccc(NS(=O)(=O)c3ccc(Cl)cc3)cc2CC(=O)N([C@H](C)CO)C[C@@H]1C 0

Screening data from PubChem BioAssay.
